The source made the active and inactive calls. The calls were made as follows: active = hit-call score of the fitted dose curve at least 0.9, where 1 is the maximum; inactive = score below 0.9.
How the values were obtained:
Details in all cases: mRNA level, 48 h; actives raise or lower the signal
[1] = read-out: flavin-containing dimethylaniline monooxygenases 3 (FMO3), FMO3 (gene 2328); assay: LTEA_HepaRG_FMO3: Life Technologies and Expression Analysis (LTEA) Assay for flavin-containing dimethylaniline monooxygenases 3 (FMO3) using HepaRG (AID 2283453)
Method in brief: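 Differentiated HepaRG cells in serum-free induction medium, exposed 48 h in duplicate to 8 half-log concentrations up to 100 uM in 0.5% DMSO. FMO3 mRNA by qRT-PCR, normalized to ACTB, GAPDH, POLR2A; bidirectional fit vs DMSO.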

[2] = read-out: Cytochrome P450 (CYP1A1), CYP1A1 (gene 1543); assay: LTEA_HepaRG_CYP1A1: Life Technologies and Expression Analysis (LTEA) Assay for Cytochrome P450 (CYP1A1) using HepaRG (AID 2283454)
Method in brief: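 Induction of CYP1A1 mRNA in a human hepatic cell line was measured 48 h after dosing, with 1 mM phenobarbital as induction positive control and 0.5% DMSO vehicle as baseline for bidirectional curve fitting.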

[3] = read-out: CFLAR gene, CFLAR (gene 8837); assay: LTEA_HepaRG_CFLAR: Life Technologies and Expression Analysis (LTEA) Assay for CFLAR gene using HepaRG (AID 2283455)
Method in brief: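 Differentiated HepaRG cells in serum-free induction medium were exposed 48 h in duplicate to eight half-log concentrations up to 100 uM in 0.5% DMSO; mRNA measured by TaqMan qRT-PCR, normalized to ACTB, GAPDH, POLR2A; bidirectional fitting versus DMSO.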

[4] = read-out: Forkhead box O1 (FOXO1), FOXO1 (gene 2308); assay: LTEA_HepaRG_FOXO1: Life Technologies and Expression Analysis (LTEA) Assay for Forkhead box O1 (FOXO1) using HepaRG (AID 2283456)
Method in brief: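 Differentiated HepaRG cells, in serum-free induction medium with 0.5% DMSO, exposed 48 h in duplicate to 8-point half-log series from 100 uM. FOXO1 mRNA measured by TaqMan qRT-PCR, normalized to ACTB, GAPDH, POLR2A; bidirectional fit versus DMSO.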

[5] = read-out: growth arrest and DNA damage 45 (GADD45A), GADD45A (gene 1647); assay: LTEA_HepaRG_GADD45A: Life Technologies and Expression Analysis (LTEA) Assay for growth arrest and DNA damage 45 (GADD45A) using HepaRG (AID 2283458)
Method in brief: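 Cells plated and cultured 48 h, switched to serum-free induction medium, then dosed for 48 h (100 uM top, half-log dilutions, 0.5% DMSO). RNA was isolated and transcript measured by Fluidigm qRT-PCR.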

[6] = read-out: Forkhead box O3 (FOXO3), FOXO3 (gene 2309); assay: LTEA_HepaRG_FOXO3: Life Technologies and Expression Analysis (LTEA) Assay for Forkhead box O3 (FOXO3) using HepaRG (AID 2283459)
Method in brief: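 Differentiated human HepaRG cells, 48 h post-plating, exposed in duplicate for 48 h in serum-free induction medium; 8-point half-log series from 100 uM in 0.5% DMSO. FOXO3 mRNA by TaqMan qRT-PCR, normalized to ACTB/GAPDH/POLR2A; bidirectional fit versus DMSO.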

[7] = read-out: ABC Transporter (ABCB1), ABCB1 (gene 5243); assay: LTEA_HepaRG_ABCB1: Life Technologies and Expression Analysis (LTEA) Assay for ABC Transporter (ABCB1) using HepaRG (AID 2283460)
Method in brief: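 HepaRG cells exposed in duplicate for 48 h in serum-free induction medium to eight half-log concentrations up to 100 uM in 0.5% DMSO. ABCB1 mRNA quantified by qRT-PCR, normalised to ACTB, GAPDH and POLR2A; fitted bidirectionally versus DMSO.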

[8] = read-out: growth arrest and DNA damage 45 (GADD45B), GADD45B (gene 4616); assay: LTEA_HepaRG_GADD45B: Life Technologies and Expression Analysis (LTEA) Assay for growth arrest and DNA damage 45 (GADD45B) using HepaRG (AID 2283461)
Method in brief: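 Values are bidirectional concentration-response fits against 0.5% DMSO controls. Underlying data: qRT-PCR mRNA levels in human HepaRG liver cells treated 48 h in serum-free induction medium, eight concentrations topping at 100 uM.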

[9] = read-out: ABC Transporter (ABCC3), ABCC3 (gene 8714); assay: LTEA_HepaRG_ABCC3: Life Technologies and Expression Analysis (LTEA) Assay for ABC Transporter (ABCC3) using HepaRG (AID 2283462)
Method in brief: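 Differentiated HepaRG liver cells receive test chemicals at eight concentrations (max 100 uM) for 48 h. Expression of ABCC3 is quantified by qRT-PCR against ACTB, GAPDH and POLR2A, and activity is fitted in both directions against the DMSO control.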

[10] = read-out: ABC Transporter (ABCB11), ABCB11 (gene 8647); assay: LTEA_HepaRG_ABCB11: Life Technologies and Expression Analysis (LTEA) Assay for ABC Transporter (ABCB11) using HepaRG (AID 2283463)
Method in brief: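 Differentiated human HepaRG cells in serum-free induction medium, dosed in duplicate for 48 h. Eight-point half-log series from 100 uM in 0.5% DMSO; ABCB11 mRNA by qRT-PCR, normalized to ACTB, GAPDH, POLR2A, fitted bidirectionally versus DMSO.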

[11] = read-out: ABC Transporter (ABCC2), ABCC2 (gene 1244); assay: LTEA_HepaRG_ABCC2: Life Technologies and Expression Analysis (LTEA) Assay for ABC Transporter (ABCC2) using HepaRG (AID 2283464)
Method in brief: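 Gene expression of ABCC2 was determined by qRT-PCR in HepaRG cells exposed 48 h to chemicals (highest 100 uM, half-log dilutions). Activity was fitted in both directions relative to 0.5% DMSO vehicle.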

[12] = read-out: Broad substrate specificity ATP-binding cassette transporter ABCG2 (Homo sapiens) (UniProt Q9UNQ0); assay: LTEA_HepaRG_ABCG2: Life Technologies and Expression Analysis (LTEA) Assay for ABC Transporter (ABCG2) using HepaRG (AID 2283465)
Method in brief: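 Differentiated HepaRG cells were exposed for 48 h in serum-free induction medium to 8 half-log concentrations, top 100 uM, in 0.5% DMSO. ABCG2 mRNA was measured by qRT-PCR, normalized to ACTB, GAPDH and POLR2A, with bidirectional fitting versus DMSO.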

[13] = read-out: ATP-citrate lyase (ACLY), ACLY (gene 47); assay: LTEA_HepaRG_ACLY: Life Technologies and Expression Analysis (LTEA) Assay for ATP-citrate lyase (ACLY) using HepaRG (AID 2283466)
Method in brief: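 Differentiated HepaRG cells exposed 48 h in serum-free induction medium to eight half-log concentrations up to 100 uM in 0.5% DMSO, duplicates. Transcript measured by Fluidigm TaqMan qRT-PCR, normalized to ACTB, GAPDH, POLR2A; bidirectional fit versus DMSO.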

[14] = read-out: Peroxisomal acyl-coenzyme A oxidase 1 (ACOX1) gene, ACOX1 (gene 51); assay: LTEA_HepaRG_ACOX1: Life Technologies and Expression Analysis (LTEA) Assay for Peroxisomal acyl-coenzyme A oxidase 1 (ACOX1) gene using HepaRG (AID 2283467)
Method in brief: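 HepaRG cells, plated 48 h then switched to serum-free induction medium, were exposed in duplicate for 48 h to 8-point half-log concentrations up to 100 uM in 0.5% DMSO. ACOX1 mRNA was measured by qRT-PCR, normalized to ACTB/GAPDH/POLR2A, and fitted bidirectionally versus DMSO.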

[15] = read-out: Alkaline Phosphatase, Placental (ALPP) gene, ALPP (gene 250); assay: LTEA_HepaRG_ALPP: Life Technologies and Expression Analysis (LTEA) Assay for Alkaline Phosphatase, Placental (ALPP) gene using HepaRG (AID 2283468)
Method in brief: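 Expression of ALPP was quantified by qRT-PCR against three housekeeping genes in human HepaRG cultures treated for 48 h with an eight-point concentration series up to 100 uM. Activity in either direction was fitted relative to 0.5% DMSO.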

[16] = read-out: Bcl-2 (BAD) gene, BAD (gene 572); assay: LTEA_HepaRG_BAD: Life Technologies and Expression Analysis (LTEA) Assay for Bcl-2 (BAD) gene using HepaRG (AID 2283469)
Method in brief: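 Differentiated HepaRG cells were exposed in duplicate in 0.5% DMSO for 48 h to eight-point half-log concentrations up to 100 uM. BAD mRNA was measured by Fluidigm TaqMan qRT-PCR, normalized to ACTB, GAPDH and POLR2A, and fitted bidirectionally against DMSO.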

[17] = read-out: Bcl-2 (BAX) gene, BAX (gene 581); assay: LTEA_HepaRG_BAX: Life Technologies and Expression Analysis (LTEA) Assay for Bcl-2 (BAX) gene using HepaRG (AID 2283470)
Method in brief: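 HepaRG (human liver), 48 h exposure, duplicate wells. 8-pt curve, half-log from 100 uM, 0.5% DMSO. BAX transcript by TaqMan qRT-PCR; ACTB/GAPDH/POLR2A normalization; gain or loss vs DMSO baseline.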

[18] = read-out: adenosine kinase (ADK) gene, ADK (gene 132); assay: LTEA_HepaRG_ADK: Life Technologies and Expression Analysis (LTEA) Assay for adenosine kinase (ADK) gene using HepaRG (AID 2283471)
Method in brief: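 Read-out is ADK transcript level measured by qRT-PCR and normalised to three housekeeping genes. Cells are human HepaRG, dosed for 48 h at up to 100 uM in 0.5% DMSO. Gain or loss of signal is fitted against DMSO controls.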

[19] = read-out: Alpha-fetoprotein (AFP) gene, AFP (gene 174); assay: LTEA_HepaRG_AFP: Life Technologies and Expression Analysis (LTEA) Assay for Alpha-fetoprotein (AFP) gene using HepaRG (AID 2283472)
Method in brief: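 HepaRG, single lot; 48 h post-plating -> serum-free induction medium; cpd 8-pt, 100 uM top, half-log, 0.5% DMSO, duplicate, 48 h. RNA -> qRT-PCR AFP, norm ACTB/GAPDH/POLR2A. Bidirectional fit vs DMSO.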

Measured: AC50

Broad substrate specificity ATP-binding cassette transporter ABCG2 (Homo sapiens), sequence (Q9UNQ0 whole entry, looked up): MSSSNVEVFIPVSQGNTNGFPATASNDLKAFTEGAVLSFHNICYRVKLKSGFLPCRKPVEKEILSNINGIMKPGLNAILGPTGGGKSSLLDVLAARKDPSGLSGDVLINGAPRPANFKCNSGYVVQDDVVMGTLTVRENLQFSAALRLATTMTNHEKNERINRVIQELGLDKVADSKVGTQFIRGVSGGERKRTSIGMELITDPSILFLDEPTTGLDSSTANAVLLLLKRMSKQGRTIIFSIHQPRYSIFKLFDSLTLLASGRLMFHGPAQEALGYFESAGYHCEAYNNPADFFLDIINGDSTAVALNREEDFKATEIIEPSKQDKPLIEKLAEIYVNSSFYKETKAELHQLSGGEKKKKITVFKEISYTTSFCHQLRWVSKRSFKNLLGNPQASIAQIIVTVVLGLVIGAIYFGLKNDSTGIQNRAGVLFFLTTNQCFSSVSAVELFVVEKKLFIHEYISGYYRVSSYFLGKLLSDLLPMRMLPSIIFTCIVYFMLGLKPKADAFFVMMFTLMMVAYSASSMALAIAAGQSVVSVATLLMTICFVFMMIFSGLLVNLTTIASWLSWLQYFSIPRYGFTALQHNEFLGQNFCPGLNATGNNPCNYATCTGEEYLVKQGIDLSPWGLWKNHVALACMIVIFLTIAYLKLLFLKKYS

O=C(Nc1ccc([N+](=O)[O-])cc1Cl)c1cc(Cl)ccc1O
active: [1] 2.69 µM | [2] 0.147 µM | [3] 2.33 µM | [4] 3.33 µM | [5] 4.29 µM | [7] 2.25 µM | [8] 3.32 µM | [9] 3.52 µM | [10] 3.37 µM | [11] 3.13 µM | [12] 17 µM | [13] 3.76 µM | [14] 3.17 µM | [15] 15.9 µM | [16] 3.89 µM | [17] 6.15 µM | [18] 3.07 µM | [19] 20.4 µM
inactive: [6]

CCN(Cc1c(F)cccc1Cl)c1c([N+](=O)[O-])cc(C(F)(F)F)cc1[N+](=O)[O-]
active: [1] 50 µM | [2] 14.8 µM | [8] 50 µM | [11] 50 µM | [12] 20.3 µM | [19] 50 µM
inactive: all other assays above

COC(=O)CSc1cc(N=c2sc(=O)n3n2CCCC3)c(F)cc1Cl
active: [2] 64.9 µM | [7] 25.6 µM | [11] 50 µM
inactive: all other assays above

O=C(O)C1(C(=O)Nc2ccc(Cl)cc2Cl)CC1
inactive: [3] | [4] | [6] | [8] | [9] | [13] | [15] | [16] | [17]
active: [1] 67 µM | [2] 50 µM | [5] 80.7 µM | [7] 50 µM | [10] 61 µM | [11] 66.4 µM | [12] 78.2 µM | [14] 81.2 µM | [18] 79.4 µM | [19] 65.6 µM

CC(C)(C)[C@@H](O)[C@@H](Cc1ccc(Cl)cc1)n1cncn1
active: [2] 33.9 µM | [7] 8.74 µM | [11] 13.1 µM | [13] 50 µM
not listed: [8]
inactive: all other assays above

N[C@@H](Cc1cc(I)c(Oc2ccc(O)c(I)c2)c(I)c1)C(=O)O
active: [1] 40 µM | [2] 0.0392 µM | [7] 73.3 µM | [8] 7.94 µM | [10] 7.94 µM | [11] 7.94 µM | [12] 70.5 µM | [14] 7.94 µM | [19] 40 µM
inactive: all other assays above
